Each structure is given as a SMILES string. Where “and” joins values, the source holds several entries; their conditions need not be identical. Equal values may be shown once.

The test can be described thus: viability loss with induced miR-34 in A549 – imaging, A549 dox-inducible miR-34, nuclei and caspase counts, primary screen (AID 1347080). Note: test concentration not given here. Particulars: A549 miR-34 inducible, Hoechst nuclei count, 48 h; measured here: relative caspase fold change +Dox/-Dox.
Turning to `Fc1ccc(C(OCCN2CCN(C/C=C/c3ccccc3)CC2)c2ccc(F)cc2)cc1`, the fold change was determined as 1.03.

Take `O=C1Nc2cc(Cl)c(Cl)cc2N2CCNCC12` (stereo not given): the fold change was found to be 0.693.

With `O=C1/C(=C/c2ccccc2)C[C@@]2(O)C3Cc4ccc(O)c5c4[C@@]2(CCN3CC2CC2)[C@H]1O5`, the fold change was determined as 0.83.

As for `CC(C)(C)NCC(O)COc1cccc2[nH]c(C#N)cc12` (stereo not given), the fold change was found to be 1.8.

For the compound `Cc1o[nH]c(=O)c1C[C@H](N)C(=O)O`, the fold change came to 0.71.

In the case of `C[C@H](N)Cc1cnc[nH]1`, the fold change was 1.13.

As for `c1ccc(CC(c2ccccc2)N2CCCCC2)cc1` (stereo not given), the fold change came to 0.814.

As for `CCCOc1ccc2[nH]cc(C3=CCNCC3)c2n1`, the fold change is 0.876.

`CCCCCOc1c(OC)ccc2cc(C(=O)NCc3ccc4c(c3)OCO4)c(=O)[nH]c12`: the fold change came out at 1.43.

As for `CCN(CC)CCO[C@H]1CC[C@@]2(C)C(=CC[C@@H]3[C@@H]2CC[C@]2(C)C(=O)CC[C@@H]32)C1`, the fold change is 0.558 and 0.739.

Consider `CC(C)CC(N)C1(c2ccc(Cl)cc2)CCC1` (stereo not given), for which the fold change turned out to be 1.15.

As for `O=C1CSC(c2ccccc2Cl)c2cc(Cl)ccc2N1` (stereo not given), the fold change was 1.12 and 0.874.

In the case of `CC(=O)N1CC[N+](C)(C)CC1`, the fold change was found to be 0.788.

On to `O=C(O)CCC(CP(=O)(O)O)C(=O)O` (stereo not given), for which the fold change is 0.521.

Consider `COc1cc2c(cc1O)C(CCc1ccc(Cl)cc1)N(C)CC2` (stereo not given), for which the fold change amounted to 1.1.

Regarding `N[C@]1(C(=O)O)CC[C@@H](C(=O)O)C1` (racemic), the fold change was 0.73.

In the case of `c1ccc(C2CNCc3ccccc32)cc1` (stereo not given), the fold change turned out to be 0.998.

Take `COC1CCC2NC(C(=O)c3ccccc3)CC2C1` (stereo not given): the fold change stood at 0.708.

On to `O=C(O)/C=C/CO`, for which the fold change worked out at 0.9.

Regarding `CCOC(=O)c1ncn2c1CN(C)C(=O)c1cc(N=[N+]=[N-])ccc1-2`, the fold change turned out to be 1.09.

For `C(=C\c1ccccc1)/CN1CCN(CCOC(c2ccccc2)c2ccccc2)CC1`, the fold change is 0.604.

Regarding `C=C(C)[C@@H]1CCC(C)=C[C@H]1c1c(OC)cc(C)cc1OC`, the fold change is 0.715 and 0.958.

Regarding `C[C@H](N)Cn1ccc2cc(F)c(Cl)cc21`, the fold change was found to be 1.05.

Take `CCOC(=O)c1ncc2[nH]c3ccc(OCc4ccccc4)cc3c2c1COC`: the fold change stood at 1.71.

For the compound `Cc1[nH]c2ccc(Cl)cc2c1C1=CCNCC1`, the fold change was found to be 1.4.

`CCC(Oc1ccc(Cl)cc1)C(=O)OC1CC2CCC(C1)N2C` (stereo not given): the fold change came to 1.03.

For `NCC(CS(=O)(=O)O)c1ccc(Cl)cc1` (stereo not given), the fold change was determined as 1.04.

Take `CN1[C@@H]2CC[C@H]1CC(OC(=O)N1Cc3ccccc3NC1=O)C2` (stereo not given in full): the fold change turned out to be 1.11.

For `Cc1[nH]cnc1CCN`, the fold change came to 1.94.

For `Cc1cc(C)cc(C(=O)OC2CC3CCC(C2)N3C)c1` (stereo not given), the fold change stood at 1.01.

For `CCN1C[C@]2(COC(=O)c3ccccc3N3C(=O)C[C@H](C)C3=O)CC[C@H](OC)[C@]34C2[C@H](OC)[C@](O)([C@H]13)[C@@]1(O)C[C@H](OC)[C@H]2C[C@@H]4[C@@H]1[C@H]2OC`, the fold change stood at 0.834.

Turning to `CC[N+](CC)(CCCNC1=CC(=O)C(NCCC[N+](CC)(CC)Cc2ccccc2)=CC1=O)Cc1ccccc1`, the fold change turned out to be 0.768.

Turning to `CCOc1cncc(/C=C/CCNC)c1`, the fold change stood at 1.27.

Regarding `Clc1ccc(C2=CCCC3CCC2N3)cn1` (stereo not given), the fold change turned out to be 0.911.

As to `CN1CC[C@@H]2CN3CCc4cccc(c43)[C@@H]2C1`, the fold change came out at 0.673.

Turning to `Cn1c2c(c3ccccc31)CCNCC2`, the fold change turned out to be 1.23.

`CCCCCCC[n+]1ccc(-c2cc[n+](CCCCCCC)cc2)cc1`: the fold change was 1.23.

For the compound `C[C@H](Cc1ccc(OCC(=O)O)cc1)NC[C@H](O)c1cccc(Cl)c1`, the fold change came out at 0.725.

For `CN1Cc2ccccc2[C@@H]2c3cccc4[nH]cc(c34)C[C@H]21`, the fold change was determined as 0.677.

As for `CC1=C(O)C(=O)[C@@H]2O[C@@H]2C1=O`, the fold change came out at 1.

Source of the values: PubChem BioAssay.
